Source: PubChem BioAssay
Only some compounds are listed: those with a hit (about 8% of all), similar ones and a draw of the others.
SW480 rereplic – DNA re-replication induction in SW480 cells | SW480 DNA re-replication, Hoechst DNA content imaging, 48 h | Potency, µM (doses to about 46.1 µM), usual class: activators | 1.8% of 340,000 active; further: nearly all actives have a fitted effect of over 55% in size
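First, 250 cells per well were seeded. Next, compound or vehicle (23 nL) was pinned in, plates sat 48 hr at 37 C. Finally Hoechst was added for 40 min before fluorescence scanning.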
HT1080NT lethal – kills 2HG-producing HT-1080-NT fibrosarcoma cells; HT-1080-NT fibrosarcoma viability, CellTiter-Glo ATP luminescence, 48 h; Potency, µM (series often up to 46.1 µM), actives largely listed as cytotoxic; 1.6% of 360,000 active; AID 686970;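 further: NT is the 2HG producing partner of a matched IDH1 knockdown line; nearly all actives have a fitted effect of over 55% in size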
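Read-out is CellTiter-Glo luminescence after 10 minutes at room temperature, following 48 hours' compound treatment of HT-1080-NT cells (750 cells/well, RPMI, 5% FBS, 37 degrees C).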
KB-3-1 cytotox – KB-3-1 parental cell cytotoxicity; AID 1347075; 1.4% of 400,000 active; Potency, µM (highest dose often 46.1 µM), hits mostly cytotoxic; KB-3-1 viability, CellTiter-Glo ATP luminescence, 72 h; further: nearly all actives have a fitted effect of over 60% in size
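KB-3-1 cells, DMEM (no phenol red) + 10% FBS; compound by pin transfer, 72 h, 37 °C. Readout: CellTiter-Glo luminescence after 10 min. Data normalized, curve-fitted.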
KB-V1 cytotox – kills drug-selected multidrug resistant KB-V1 cells. KB-V1 MDR cells viability, CellTiter-Glo, 72 h. Potency, µM (titrated, usually from 46.1 µM), most hits filed as cytotoxic. 3.4% of 400,000 active. AID 1347076; further: nearly all actives have a fitted effect of over 60% in size
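Following 72 h at 37 degrees C with compound, KB-V1 cell viability was read by CellTiter-Glo luminescence, medium being phenol-red-free DMEM plus 10% FBS; concentration-response parameters came from normalized, curve-fitted qHTS data.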
HT1080 IDH1KD tx – kills HT-1080 cells with IDH1 knockdown; 2% of 360,000 active; AID 686971; HT-1080 IDH1 knockdown viability, ATP luminescence, 48 h; Potency, µM (series often up to 46.1 µM), actives largely listed as cytotoxic
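Viability of IDH1-knockdown HT-1080 fibrosarcoma cells was assessed by CellTiter-Glo after 48 h at 37 °C with titrated compound; concentration-effect curves were classified by fit quality and response size.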
MCF10A rerep – induces DNA re-replication in MCF 10a normal breast cells; MCF 10A DNA re-replication, Hoechst nuclear intensity, 48 h; Potency, µM (titrated, usually from 46.1 µM), hits mostly activators; 2.9% of 350,000 active; further: nearly all actives have a fitted effect of over 50% in size
Numbers stand for hits; . = inactive; ? = inconclusive; / = no result shown; [ ] = dose if it differs, or a comment. The call rests on the fitted dose curve; in most records, active means well fitted curve in the direction sought with a large enough effect; inconclusive means small, poorly fitted or top-dose-only effect, or another doubt; inactive means no such curve, though single readings can be large; an effect the other way counts as inactive or inconclusive.

SMILES	SW480 rereplic	HT1080NT lethal	KB-3-1 cytotox	KB-V1 cytotox	HT1080 IDH1KD tx	MCF10A rerep
COc1ccc(C(=O)CSc2nnc(CNc3ccc(C)cc3C)n2Cc2ccco2)cc1	.	.	?	3.66µM	.	.
COc1ccc(NC(=O)c2cccc(OC(F)F)c2)cc1Cl	.	.	.	14.6µM	.	.
CCOCCCNC(=O)/C(C#N)=C/c1ccc(-c2ccc(S(=O)(=O)N3CCOCC3)cc2)o1	?	.	.	16µM	.	?
Cc1cc(-n2c(SCC(=O)Nc3ccc(Br)cc3)nc3n[nH]c(C)c3c2=N)ccc1Cl	18µM	.	?	.	.	3.3µM
CN1CCN(c2nc3ccccc3nc2NS(=O)(=O)c2ccc(Br)cc2)CC1	.	.	.	.	.	.
Cc1cc(C(=O)COC(=O)c2n[nH]c3ccccc23)c(C)n1C	.	.	.	.	.	.
Cc1ccc(C(=O)Nc2cccc(C(=O)N/N=C/c3ccc(O)cc3)c2)cc1	.	.	.	.	.	.
COc1ccc(C2=NN(C(=O)COC(=O)c3ccc(S(C)(=O)=O)c([N+](=O)[O-])c3)C(c3ccco3)C2)cc1 (stereo unspecified)	12µM	?	?	?	15µM	?
COc1cccc(N2CC(O)=C(c3nc4ccccc4c(=O)[nH]3)C2=N)c1	.	1.3µM	4.6µM	?	?	.
Cc1ccc(C)c(NC(=S)NC(NC(=O)OCc2ccccc2)C(Cl)(Cl)Cl)c1 (stereo unspecified)	?	.	.	15µM	.	?
O=C(Oc1c(-c2ccccc2)oc2ccccc2c1=O)c1ccccc1	.	.	?	11.6µM	.	?
CC1=Nn2c(nnc2-c2cc(-c3ccccc3)n[nH]2)SC1	.	.	.	.	.	.
O=C(NCc1ccccc1F)c1cc(=O)[nH]c2ccccc12	.	.	.	.	.	?
Cc1ccc(-n2c(-c3ccccc3)n[nH]c2=S)cc1	.	.	.	.	.	.
Cc1ccc(-n2nc3ccc(NC(=O)C(C)C)cc3n2)cc1	.	.	?	.	.	.
Cn1c(SCC(=O)Nc2ccccc2-c2ccccc2)nnc1-c1ccco1	?	.	.	18µM	.	.
CCCCn1c2nc3ccccc3nc2c2c(=O)n(C(C)CC)cnc21 (stereo unspecified)	.	.[9.24 µM]	.	.	.	.
CCCS(=O)(=O)N1CCN(C(=O)c2ccco2)CC1	.	.	.	.	.	.
COc1ccc(S(=O)(=O)N2CCOCC2)cc1NC(=O)CN1CCC(Cc2ccccc2)CC1	?	.	.	11.6µM	.	?
CC(C)c1ccccc1NC(=O)Nc1ccc2c(c1)OCO2	.	.	.	.	.	.
CC(C)N1CCC(N2CCN(C3CCCC3)CC2CCO)CC1 (stereo unspecified)	.	.	.	.	.	.
COc1cc(C(=O)Nc2ccccc2N2CCOCC2)ccc1OCc1c(C)noc1C	.	.	.	4.61µM	.	.
COc1ccccc1C(=O)n1nc(-c2ccccc2)nc1NCc1ccc(Cl)cc1	/	/	?	14.6µM	/	/
CC(=O)c1cc2c(cc1NC(=O)c1cnc(C)cn1)OCO2	.	.	.	.	.	.
O=C(c1ccccc1)N(Cc1ccccc1)Cc1ccccc1	.	.	.	.	.	.
SMILES	SW480 rereplic	HT1080NT lethal	KB-3-1 cytotox	KB-V1 cytotox	HT1080 IDH1KD tx	MCF10A rerep
CCOc1ccc(OCC)c(NC(=O)C2C3C=CC(O3)C2C(=O)NCc2ccco2)c1 (stereo unspecified)	.	.	.	.	.	.
COc1ccc(Cl)cc1NC(=O)CN(C)C(=O)c1cccc(-n2cnnn2)c1	.	.[9.24 µM]	.	.	.	.
Cc1c(C(=O)Nc2cccc(Cl)c2)c2ccccn2c1CCc1ccncc1	?	.	.	?	?	7.3µM
Cn1c(Cc2ccccc2)nnc1SCc1cc(=O)n2ccsc2n1	.	.	.	.	.	.
Cc1cccc(OCCCc2c(C)n[nH]c2C)c1	.	.	?	18µM	.	?
O=S(=O)(CCN1CCN(c2ccccc2O)CC1)c1ccc(Cl)cc1	/	.	.	?	.	/
COc1ccc2c(c1OC)C(=O)N1C2SC[C@H]1C(=O)NC1CCCCC1 (stereo partly specified)	.	.	.	.	.	?
COc1ccc(COc2ccsc2C(=O)Nc2ccc(Cl)c(Cl)c2)cc1	.	.	.	.	.	18.4µM
Cc1ccc(Nc2ncc(C(=O)NCCCN3CCN(C)CC3)c3ccccc23)cc1Cl	?	16µM	.	?	26µM	23µM
COc1ccc(C(CCNC(C)c2ccccc2)c2ccc(F)cc2)cc1 (stereo unspecified)	.	?	?	12µM	18µM	?
CCOC(=O)c1c(NC(=O)c2cc(-c3ccc(Cl)s3)nc3ccccc23)sc(C(N)=O)c1C	.	.	?	.	.	?
Cc1ccc(CS(=O)(=O)c2ncc(Cl)c(C(=O)Nc3ccc(OC(F)F)cc3)n2)cc1	?	16.4µM	23.1µM	18.4µM	?	7.31µM
Cc1cccc(OCCC(=O)OCC(=O)N2c3ccccc3NC(=O)C2(C)C)c1	/	.	.	?	.	/
COc1ccc(OCC(=O)Nc2ccccc2C(=O)NC(C)C)cc1	.	.	.	.	.	.
COc1ccc(NS(=O)(=O)c2cc([N+](=O)[O-])ccc2N/N=C\c2c(C)[nH]c3ccccc23)cc1	.	.	?	?	.	9.2µM
CCC1CCC(N2CCN(c3cccc(OC)c3)CC2)CC1 (stereo unspecified)	.	.	.	.	.	5.17µM
OCCNCC(O)Cn1ccc2ccccc21 (stereo unspecified)	.	.	.	?	.	?
CCCC(=O)Nc1c2c(nc3ccccc13)N(c1ccccc1)CC2	?	?	.	.	25.9µM	?
C/C=C/c1ccc(OCCOc2cc(C=O)ccc2OC)c(OC)c1	.	.	.	14.6µM	.	.
COC(=O)c1ccc(N=C2S/C(=C\c3cc(C)n(-c4cccnc4)c3C)C(=O)N2C)cc1	18µM	.	?	.	.	?
Cc1ccc(C(=O)Nc2ccc3c(c2)CCC3)cc1S(=O)(=O)N1CCOCC1	.	.	.	.	.	.
O=C(OCc1ccccc1)N1CCC2CC1c1c(Cl)cccc12 (stereo unspecified)	.	.	.	.	.	?
COc1cccc(C(=O)NC(=NCCc2c[nH]c3ccc(OC)cc23)Nc2nc(C)cc(C)n2)c1	/	/	.	23.1µM	/	/
CC(/C=N/NC(=O)c1ccc2nc(C)[nH]c2c1)=C\c1ccccc1	.	.	.	.	.	?
CCn1c(SCC(N)=O)nc2c(c1=O)C1(CCCC1)Cc1ccccc1-2	.	.	.	.	.	?
